Data on 40 compounds can be found in PubChem BioAssay.

Values without a mark were called inactive. No rule for the calls is given here.

For the assay, the system named is Aerobactin synthetase IucA (Klebsiella pneumoniae hvKP1). As to the kind of experiment: IucA enzyme inhibition, primary screen, biochemical, Spectrum library (AID 1346200).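 Also: 100% = wells without compound and 0% = wells lacking enzyme.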 Conditions: malachite green pyrophosphate, A620, at 8 µM, hits give low values.
In the case of `CC1(O)CC2C(CC1O)C2(C)C` (stereo not given), the activity remaining is 125%.

For the compound `CCS(=O)(=O)CCn1c([N+](=O)[O-])cnc1C`, the activity remaining is 124%. In the case of `COC1CC(O[C@H]2CC[C@]3(C=O)C4CC[C@]5(C)C(C6=CC(=O)OC6)CC[C@]5(O)C4CC[C@]3(O)C2)OC(C)C1O` (stereo not given in full), the activity remaining was 117%. As for `CO[C@H]1C[C@H](O[C@H]2[C@H](C)[C@@H](OC3O[C@H](C)C[C@H](N(C)C)[C@H]3OC(C)=O)[C@@H](C)C[C@]3(CO3)C(=O)[C@H](C)[C@@H](OC(C)=O)[C@@H](C)[C@@H](C)OC(=O)[C@@H]2C)O[C@@H](C)[C@@H]1OC(C)=O` (stereo not given in full), the activity remaining is 116%. Next, `C[C@H]1[C@H](C)CC[C@]2(CO)CC[C@]3(C)C(=CCC4[C@@]5(C)CC[C@H](O)C(C)(C)C5CC[C@]43C)[C@H]12` (stereo not given in full): 117%; `COc1c2ccoc2cc2oc(=O)ccc12`: 102%; `O=C(N[C@@H](CO)[C@H](O)c1ccc([N+](=O)[O-])cc1)C(Cl)Cl`: 114%.

On to `CC(=O)S[C@@H]1CC2=CC(=O)CC[C@]2(C)[C@H]2CC[C@@]3(C)[C@@H](CC[C@@]34CCC(=O)O4)C12` (stereo not given in full), for which the activity remaining was 106%. Turning to `C[N+]1(C)C[C@H](O)[C@H](C(=O)[O-])C1`, the activity remaining was 94.3%.

Turning to `Nc1ccc(N=Nc2ccccc2)c(N)n1`, the activity remaining was 112%. With `CN1CCCN=C1COC(=O)C(O)(c1ccccc1)C1CCCCC1` (stereo not given), the activity remaining was 108%. For the compound `N#Cc1ccc2c(c1)N(CCCN1CCC(O)CC1)c1ccccc1S2`, the activity remaining is 111%.

Regarding `C=C[C@@H](C1=CC(=O)C(OC)=C(OC)C1=O)c1ccccc1`, the activity remaining is 128%.

With `CC1(C)Oc2ccc3ccc(=O)oc3c2CC1O` (stereo not given), the activity remaining is 88.1%. Take `C[N+](C)(C)C[C@H](O)CC(=O)[O-]`: the activity remaining was 100%. Next, `O=c1cc(-c2ccc(O)c(O)c2)oc2ccccc12`: 88.4%. Turning to `CCC(C(=O)O)c1ccccc1` (stereo not given), the activity remaining was 123%. Turning to `C[C@@H]1CCC2[C@](C)(CO)[C@@H](O)CC[C@]2(C)[C@@]12CC[C@@](CO)(CCO)O2` (stereo not given in full), the activity remaining was 113%. As to `CC(C)/C(O)=C1/C(=O)O[C@@H](c2ccoc2)[C@]2(C)C(O)[C@@H](O)[C@@]34OC5(C)OC67CC(C)(C(O)[C@]6(O)[C@@H](O)[C@]3(O5)C12)[C@H](CC(=O)O)[C@]74C` (stereo not given in full), the activity remaining is 92.7%. Next, `COc1ccc([C@@H]2CC(=O)c3c(O)cc(O[C@@H]4O[C@H](CO[C@H]5O[C@@H](C)[C@H](O)[C@@H](O)[C@H]5O)[C@@H](O)[C@H](O)[C@H]4O)cc3O2)cc1O`: 102%; `COc1c2c(cc3c1OCO3)C13C=C[C@H](OC)CC1N(C2)CC3O` (stereo not given in full): 107%. `CC1(C)C=Cc2c(cc3occ(-c4ccc5c(c4)OCO5)c(=O)c3c2O)O1`: the activity remaining is 118%.

For `CC(=O)Oc1ccc(C(c2ccc(OC(C)=O)cc2)c2ccccn2)cc1`, the activity remaining was 82.7%.

For the compound `O=C(Cn1ccnc1[N+](=O)[O-])NCCO`, the activity remaining is 111%.

As to `O=C(O)c1cc(O)c(O)c(O)c1`, the activity remaining was 117%. The value for `CC(=O)O[C@@H]1C[C@@]2(C)C(CC[C@@H]2C(C)=O)C2CCC3=CC(=O)CC[C@]3(C)C21` (stereo not given in full) was 88.2%.

Turning to `CC(=O)Nc1ccc(OC(=O)c2ccccc2O)cc1`, the activity remaining was 101%. As for `O=c1cc(-c2ccc(O)cc2)oc2cc(O)ccc12`, the activity remaining is 102%. As for `CC(=O)NCCCCCC(=O)O`, the activity remaining was 124%. As to `O=c1ccn([C@@H]2O[C@H](COP(=O)(O)OP(=O)(O)OP(=O)(O)O)[C@@H](O)[C@H]2O)c(=O)[nH]1`, the activity remaining was 98%. As to `CC(=O)OCC(OC(C)=O)C(OC(C)=O)C(OC(C)=O)C(OC(C)=O)C(COC(C)=O)OC(C)=O` (stereo not given), the activity remaining is 103%.

In the case of `COc1ccc2cc3[n+](cc2c1OC)CCc1cc2c(cc1-3)OCO2`, the activity remaining was 86.3%. Take `COc1cc(OC)c2c(OC)c(-c3ccc4c(c3)OCO4)c(=O)oc2c1`: the activity remaining was 95.4%. For the compound `C=C1CCC2C(CC2(C)C)C(=O)CCC1O` (stereo not given), the activity remaining is 116%.

`CCCCCCCCCc1ccc(OCCOCCOCCOCCOCCOCCOCCOCCOCCO)cc1`: the activity remaining was 109%. In the case of `C[C@@H]1O[C@@H](OC[C@H]2OC(Oc3c(-c4ccc(OCCO)c(OCCO)c4)oc4cc(OCCO)cc(O)c4c3=O)[C@H](O)[C@@H](O)[C@@H]2O)[C@H](O)[C@H](O)[C@H]1O` (stereo not given in full), the activity remaining is 121%. Next, `CC(C)=CCOc1cc2oc(=O)ccc2cc1O`: 109%. Regarding `C[C@@H]1CC[C@@]23CCC4(C)[C@@](C=CC5[C@@]6(C)CCC(=O)C(C)(C)C6CC[C@]54C)(OC2=O)C3[C@H]1C` (stereo not given in full), the activity remaining is 112%.

With `CC1(C)CC[C@]2(C(=O)O)CC[C@]3(C)C(=CCC4[C@@]5(C)CC[C@@H](O)C(C)(C)C5CC[C@]43C)C2C1` (stereo not given in full), the activity remaining was 118%. As for `CO[C@@]1(NC(=O)Cc2cccs2)C(=O)N2C(C(=O)O)=C(COC(N)=O)CS[C@@H]21`, the activity remaining was 108%.
